The results in this text go back to PubChem BioAssay (Tox21).

Unmarked numbers belong to inactive results. Results filed as inconclusive are left out. Active and inactive are the calls of the source. Unless noted, calls come from the whole dose curve; as a rule, active = well fitted curve in the direction sought with a large enough effect in the repeat runs; inconclusive = weak or mixed curves; inactive = no such curve, though single readings can be large; an effect the other way counts as inactive or inconclusive.

The nature of test [1]: qHTS assay to identify small molecule agonists of the androgen receptor (AR) signaling pathway in the presence of an antagonist - cell viability counter screen (AID 1259379). Note: nearly all actives have a fitted effect of over 25% in size. Note: potency is the fitted concentration of half-maximal effect. An outline of the steps: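 Fluorescence from CellTiter-Fluor, added after 15 hr and read 1 hr later, gave cell viability. Cells were MDA-kb2 exposed to compounds (15 concentrations) in the presence of 3.0uM nilutamide at 37C, 0% CO2.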
A general note: Quantitative high-throughput screening tests each substance at several concentrations.

A short description of test [2]: qHTS assay to identify small molecule agonists of the estrogen receptor beta (ER-beta) signaling pathway - cell viability counter screen (AID 1259380). Note: nearly all actives have a fitted effect of over 30% in size. Note: potency is the fitted concentration of half-maximal effect. An outline of the steps: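 Same-well viability counter screen. Cells: ER-beta-UAS-bla HEK293T, plated 6 hr before compound, in 2% charcoal-stripped FBS. Compound exposure 16 hr, 37C; viability by CellTiter-Glo luminescence after 30 min at room temperature.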

Test [3] in a line: qHTS assay to identify small molecule antagonists of the estrogen receptor beta (ER-beta) signaling pathway - cell viability counter screen (AID 1259382).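 Note: HEK293T cells carrying ER-beta-UAS-bla reporter stimulated with estradiol; series mostly up to about 92 µM; nearly all actives have a fitted effect of over 55% in size.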 The essentials: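 Following a 6 hr plating period, HEK293T cells carrying a UAS-driven beta-lactamase reporter under ER-beta control received compounds and 1nM E2 (final). After 16 hr at 37C and 2 hr substrate loading, CellTiter-Glo luminescence indicated viability.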

Test [4] concerns the target Estrogen receptor (Homo sapiens) (UniProt P03372). Kind of test: qHTS assay to identify small molecule agonists of the estrogen receptor alpha (ER-alpha) signaling pathway in the presence of an antagonist (AID 1259383; calls by dose curve; note: nearly all actives have a fitted effect of over 15% in size; note: potency is the fitted concentration of half-maximal effect; for activation: top concentration of the series differs between compounds). An outline of the steps:
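Cells are hormone-deprived for 5 days (charcoal-stripped FBS, no phenol red), plated for 24hr, spiked with 10.0nM ICI-182,780, then dosed at 15 concentrations. After 22hr at 37C, ONE-Glo luminescence reports ERE-luciferase activity.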

The nature of test [5]: qHTS assay to identify small molecule agonists or antagonists of the thyroid stimulating hormone receptor (TSHR) signaling pathway - wild type cell line counter screen (AID 1259384; calls by dose curve). An outline of the steps:
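Wild-type HEK293 cells were plated 18 h at 37 C/5% CO2, pin-dosed with compound plus Ro20-1724 medium, held 30 min at room temperature, then given cAMP-d2 and anti-cAMP-cryptate; fluorescence was read after 1 h. Fifteen concentrations, triplicate.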

The target in test [6] is Thyrotropin receptor (Homo sapiens) (UniProt P16473). The test can be described thus: qHTS assay to identify small molecule antagonists of the thyroid stimulating hormone receptor (TSHR) signaling pathway (AID 1259385; calls by dose curve; note: nearly all actives have a fitted effect of over 20% in size). An outline of the steps:
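TSHR-HEK293 cells were plated and held 18 h at 37C/5% CO2, then given compound plus Ro20-1724 and stimulated with TSH at 1.5 ng/mL final. After 30 min at room temperature, cAMP was detected with cAMP-d2/anti-cAMP-cryptate (1 h) by fluorescence.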

The nature of test [7]: qHTS assay to identify small molecule antagonists of the TGF-beta/Smad signaling pathway - cell viability counter screen (AID 1346824). Note: nearly all actives have a fitted effect of over 50% in size. An outline of the steps: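 SBE-bla HEK 293T cells were plated overnight at 37 C, then given compounds in DMSO plus TGF-beta1 (added as 0.25 ng/mL solution) for 5 hr. After the bla read, CellTiter-Glo was added to the same wells and luminescence read after 30 min at room temperature.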

Test [8] in a line: qHTS assay to identify small molecule agonists of the TGF-beta/Smad signaling pathway - cell viability counter screen (AID 1346829). Note: top concentration of the series differs between compounds; nearly all actives have a fitted effect of over 45% in size. The essentials: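 HEK 293T SBE-bla line, 5 hr compound exposure at 37 C, multiplexed CellTiter-Glo viability read by luminescence.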
A short description of test [9]: qHTS assay to identify small molecule agonists of the TGF-beta/Smad signaling pathway (AID 1346859; active = well fitted activation curve with a large enough effect in the signal ratio in the repeat runs, not every such curve was filed as active; the % refers to the signal ratio; note: series mostly up to about 77 µM). The essentials:
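SBE-bla HEK 293T, 4,000 cells/well, plated o/n; cpd in DMSO, 5 hr, 37 C/5% CO2; B/G FRET substrate 2 hr RT; ex 405, em 460/530 nm.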

In test [10] the target is Thyrotropin-releasing hormone receptor (Homo sapiens) (UniProt P34981). The test can be described thus: qHTS assay to identify small molecule antagonists of the thyrotropin-releasing hormone receptor (TRHR) signaling pathway (AID 1346877; active = well fitted inhibition curve with a large enough effect in the repeat runs, not every such curve was filed as active; note: series mostly up to about 51 µM). An outline of the steps:
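Cells (TRHR-HEK293) are plated and kept 18 h at 37 °C/5% CO2. A calcium-sensitive dye is added for 2 h, compound follows for 5 min at room temperature, and TRH is then given at 1 nM final.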

Test [11] shares this target. Kind of test: qHTS assay to identify small molecule agonists of the thyrotropin-releasing hormone receptor (TRHR) signaling pathway (AID 1346891; calls by dose curve; note: series mostly up to about 58 µM). The essentials: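 Intracellular calcium rise, read as fluorescence every second for 3 min, served as the agonist signal in dye-loaded HEK293 cells expressing TRHR; each compound ran at 15 concentrations in triplicate.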
Test [12] can be described thus: Human pregnane X receptor (PXR) small molecule agonists, qHTS cell viability counter screen (AID 1346977). Note: nearly all actives have a fitted effect of over 50% in size. Note: potency is the fitted concentration of half-maximal effect. An outline of the steps: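 PXR-Luc HepG2, 2,000 cells/well, 5% charcoal-stripped FBS; 5hr settle; cpd 24hr, 37C/5% CO2; CellTiter-Fluor at 23hr, read 1hr later (fluorescence).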
The nature of test [13]: Caspase-3/7 induction in HepG2 cells by small molecules, qHTS assay (AID 1346978). Note: nearly all actives have a fitted effect of over 15% in size. Note: potency is the fitted concentration of half-maximal effect. The essentials: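 Wild-type HepG2 cells (2,000/well) were settled 5 h at 37 C, 5% CO2, then exposed to compounds in DMSO for 17 h. Caspase-3/7 activity was read by luminescence 30 min after adding Caspase-Glo 3/7 reagent at room temperature.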
For test [14], the target named is Androgen receptor (Homo sapiens) (UniProt P10275). Kind of test: qHTS assay to identify small molecule agonists of the androgen receptor (AR) signaling pathway in the presence of an antagonist (AID 1259381; calls by dose curve; note: nearly all actives have a fitted effect of over 15% in size). The essentials:
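Cells are MDA-kb2 (human breast carcinoma, MMTV-luc, AR/GR responsive). Nilutamide is present at 3.0uM final throughout; compounds are added at 15 concentrations and incubated 16hr at 37C before ONE-Glo luminescence detection.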

Test [15] is described as follows: qHTS assay to identify small molecule agonists of the estrogen receptor alpha (ER-alpha) signaling pathway in the presence of an antagonist - cell viability counter screen (AID 1259386).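 Note: cells exposed to compounds for 22 h at 37 °C before the viability read; nearly all actives have a fitted effect of over 30% in size.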 Note: potency is the fitted concentration of half-maximal effect. The essentials:
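Cells are starved of estrogens for 5 days in charcoal-stripped serum, seeded for 24hr and co-treated with ICI-182,780 (10.0nM final) and test compounds. After 22hr at 37C, viability is read as CellTiter-Fluor fluorescence.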

The nature of test [16]: qHTS assay to identify small molecule antagonists of the progesterone receptor (PR) signaling pathway - cell viability counter screen (AID 1346798). Note: nearly all actives have a fitted effect of over 50% in size. Note: potency is the fitted concentration of half-maximal effect. An outline of the steps: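 HEK293T PR-UAS-bla, 2% charcoal-stripped FBS; 4 hr pre-plate; cpd + R5020, 16 h 37C; LiveBLAzer read first; then CellTiter-Glo 30 min RT, luminescence.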
The target in test [17] is Progesterone receptor (Homo sapiens) (UniProt P06401). The test can be described thus: qHTS assay to identify small molecule agonists of the progesterone receptor (PR) signaling pathway (AID 1346784; calls by dose curve; note: nearly all actives have a fitted effect of over 30% in size). An outline of the steps: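 Beta-lactamase reporter read-out: after 16 hr compound treatment at 37C and a further 2 hr at room temperature with LiveBLAzer B/G FRET substrate, fluorescence was measured in PR-UAS-bla HEK 293T cells grown in 2% charcoal-stripped serum.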

Test [18] has the same target. Kind of test: qHTS assay to identify small molecule antagonists of the progesterone receptor (PR) signaling pathway (AID 1346795; active = well fitted inhibition curve with a large enough effect in the signal ratio in the repeat runs, not every such curve was filed as active; the % refers to the signal ratio; note: potency is the fitted concentration of half-maximal effect). The essentials: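 Read-out is fluorescence from the LiveBLAzer B/G FRET substrate, cleaved by a UAS-controlled beta-lactamase in PR-UAS-bla HEK293T cells after 16 hr exposure to compound plus 1 nM promegestone (final), followed by 2 hr at room temperature.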

Test [19] is described as follows: qHTS assay to identify small molecule agonists of the progesterone receptor (PR) signaling pathway - cell viability counter screen (AID 1346799; calls by dose curve; note: nearly all actives have a fitted effect of over 45% in size). The essentials:
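Luminescence from CellTiter-Glo, added after the beta-lactamase FRET read in the same wells, gave cytotoxicity in PR-UAS-bla HEK293T cells treated with compounds for 16 hr at 37C.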

Sequence of Progesterone receptor (Homo sapiens) (P06401 whole entry, looked up): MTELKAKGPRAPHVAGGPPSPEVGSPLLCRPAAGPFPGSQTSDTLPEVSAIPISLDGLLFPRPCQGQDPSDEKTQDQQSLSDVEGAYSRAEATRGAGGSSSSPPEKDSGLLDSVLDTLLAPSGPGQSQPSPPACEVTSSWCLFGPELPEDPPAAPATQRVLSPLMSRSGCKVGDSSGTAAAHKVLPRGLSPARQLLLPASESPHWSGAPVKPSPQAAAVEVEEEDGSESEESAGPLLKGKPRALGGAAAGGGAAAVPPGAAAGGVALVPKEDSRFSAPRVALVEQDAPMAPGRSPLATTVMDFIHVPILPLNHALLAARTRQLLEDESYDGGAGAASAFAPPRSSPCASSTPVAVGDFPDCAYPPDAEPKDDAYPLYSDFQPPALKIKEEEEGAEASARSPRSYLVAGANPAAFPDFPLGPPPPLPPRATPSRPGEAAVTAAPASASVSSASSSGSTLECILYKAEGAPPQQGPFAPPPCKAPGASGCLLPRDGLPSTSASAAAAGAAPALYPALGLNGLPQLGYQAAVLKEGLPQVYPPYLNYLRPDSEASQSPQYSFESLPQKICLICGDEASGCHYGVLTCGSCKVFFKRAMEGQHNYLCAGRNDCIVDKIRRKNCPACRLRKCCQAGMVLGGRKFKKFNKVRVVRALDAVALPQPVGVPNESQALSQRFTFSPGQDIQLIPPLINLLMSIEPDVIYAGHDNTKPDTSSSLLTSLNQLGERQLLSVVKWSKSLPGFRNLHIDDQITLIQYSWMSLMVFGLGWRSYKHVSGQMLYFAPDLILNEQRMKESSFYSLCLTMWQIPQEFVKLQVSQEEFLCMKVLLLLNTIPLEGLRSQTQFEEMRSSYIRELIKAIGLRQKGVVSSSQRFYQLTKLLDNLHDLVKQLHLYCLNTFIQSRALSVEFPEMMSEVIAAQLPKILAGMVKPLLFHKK
Sequence of Thyrotropin receptor (Homo sapiens) (P16473 whole entry, looked up): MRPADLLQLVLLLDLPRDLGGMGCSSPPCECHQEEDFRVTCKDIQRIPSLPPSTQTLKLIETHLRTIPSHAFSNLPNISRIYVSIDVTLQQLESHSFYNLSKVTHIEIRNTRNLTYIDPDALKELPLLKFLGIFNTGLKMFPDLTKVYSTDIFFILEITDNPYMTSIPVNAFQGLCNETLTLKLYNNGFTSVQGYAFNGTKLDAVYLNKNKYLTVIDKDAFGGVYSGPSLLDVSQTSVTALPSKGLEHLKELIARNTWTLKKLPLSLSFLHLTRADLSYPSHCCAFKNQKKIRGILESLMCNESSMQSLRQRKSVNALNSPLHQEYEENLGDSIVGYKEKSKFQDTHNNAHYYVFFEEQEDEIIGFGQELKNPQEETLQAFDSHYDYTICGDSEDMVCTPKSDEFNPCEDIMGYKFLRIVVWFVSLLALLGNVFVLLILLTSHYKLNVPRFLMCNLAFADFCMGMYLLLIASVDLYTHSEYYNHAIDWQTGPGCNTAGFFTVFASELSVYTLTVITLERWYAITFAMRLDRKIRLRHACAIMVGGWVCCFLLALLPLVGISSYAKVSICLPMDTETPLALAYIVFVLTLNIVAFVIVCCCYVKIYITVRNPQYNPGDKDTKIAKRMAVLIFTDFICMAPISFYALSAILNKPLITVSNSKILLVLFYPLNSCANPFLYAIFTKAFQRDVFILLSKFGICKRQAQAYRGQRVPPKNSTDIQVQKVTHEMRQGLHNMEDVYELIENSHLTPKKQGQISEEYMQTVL
Sequence of Estrogen receptor (Homo sapiens) (P03372 whole entry, looked up): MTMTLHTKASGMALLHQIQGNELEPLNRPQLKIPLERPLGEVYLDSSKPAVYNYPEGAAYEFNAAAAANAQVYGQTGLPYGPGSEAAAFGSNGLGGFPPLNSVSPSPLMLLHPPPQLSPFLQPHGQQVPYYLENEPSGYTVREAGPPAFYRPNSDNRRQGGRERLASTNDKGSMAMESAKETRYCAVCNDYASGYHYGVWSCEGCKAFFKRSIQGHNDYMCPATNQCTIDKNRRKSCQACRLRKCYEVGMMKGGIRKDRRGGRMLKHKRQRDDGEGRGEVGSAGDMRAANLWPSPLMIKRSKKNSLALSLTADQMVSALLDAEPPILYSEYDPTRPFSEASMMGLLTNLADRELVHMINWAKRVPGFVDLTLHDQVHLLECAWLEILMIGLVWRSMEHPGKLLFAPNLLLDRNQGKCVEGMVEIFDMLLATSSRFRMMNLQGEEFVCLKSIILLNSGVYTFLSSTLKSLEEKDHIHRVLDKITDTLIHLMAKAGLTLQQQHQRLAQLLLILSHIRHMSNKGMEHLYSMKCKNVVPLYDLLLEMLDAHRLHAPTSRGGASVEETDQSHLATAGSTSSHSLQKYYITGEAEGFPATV
Sequence of Androgen receptor (Homo sapiens) (P10275 whole entry, looked up): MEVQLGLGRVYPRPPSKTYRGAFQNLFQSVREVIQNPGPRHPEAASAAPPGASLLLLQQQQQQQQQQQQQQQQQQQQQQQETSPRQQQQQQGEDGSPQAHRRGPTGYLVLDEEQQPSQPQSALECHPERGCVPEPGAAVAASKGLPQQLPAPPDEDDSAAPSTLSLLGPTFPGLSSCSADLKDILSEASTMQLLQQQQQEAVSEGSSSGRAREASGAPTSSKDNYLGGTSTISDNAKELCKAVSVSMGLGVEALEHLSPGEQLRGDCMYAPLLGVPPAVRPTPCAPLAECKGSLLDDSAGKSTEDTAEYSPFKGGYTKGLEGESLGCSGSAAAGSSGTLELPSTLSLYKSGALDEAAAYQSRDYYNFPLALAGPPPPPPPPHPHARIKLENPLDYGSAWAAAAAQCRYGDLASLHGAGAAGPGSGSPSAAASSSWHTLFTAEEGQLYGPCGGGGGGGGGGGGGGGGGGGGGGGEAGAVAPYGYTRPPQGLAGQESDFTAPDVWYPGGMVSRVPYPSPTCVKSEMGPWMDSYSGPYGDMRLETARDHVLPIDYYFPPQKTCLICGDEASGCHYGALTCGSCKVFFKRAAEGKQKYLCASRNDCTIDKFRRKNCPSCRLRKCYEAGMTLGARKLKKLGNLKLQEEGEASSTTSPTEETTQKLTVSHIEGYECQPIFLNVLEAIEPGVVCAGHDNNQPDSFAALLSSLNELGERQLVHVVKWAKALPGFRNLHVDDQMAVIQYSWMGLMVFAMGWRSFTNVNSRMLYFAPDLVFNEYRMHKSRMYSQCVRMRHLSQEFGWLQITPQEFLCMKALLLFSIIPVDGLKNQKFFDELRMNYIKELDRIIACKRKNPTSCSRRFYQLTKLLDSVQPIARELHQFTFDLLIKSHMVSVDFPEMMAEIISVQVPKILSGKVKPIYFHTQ
Sequence of Thyrotropin-releasing hormone receptor (Homo sapiens) (P34981 whole entry, looked up): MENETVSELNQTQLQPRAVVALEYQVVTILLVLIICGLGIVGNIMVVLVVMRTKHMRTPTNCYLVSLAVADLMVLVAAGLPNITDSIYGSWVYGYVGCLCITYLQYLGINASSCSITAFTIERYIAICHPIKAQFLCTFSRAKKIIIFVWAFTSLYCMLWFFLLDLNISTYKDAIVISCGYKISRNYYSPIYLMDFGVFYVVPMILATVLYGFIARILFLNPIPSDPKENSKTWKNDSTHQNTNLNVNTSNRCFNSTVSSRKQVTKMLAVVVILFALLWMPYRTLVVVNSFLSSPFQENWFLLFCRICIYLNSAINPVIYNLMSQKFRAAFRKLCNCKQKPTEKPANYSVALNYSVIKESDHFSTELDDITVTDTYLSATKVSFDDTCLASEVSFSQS

As to `COc1cc(C=O)cc2c1[C@H](COC(N)=O)[C@]1(OC(C)=O)ON2C[C@H]2[C@@H]1N2C(C)=O`, the Potency in [1] is 27.3 µM (active); in [12] it was 1.93 µM (active); in test [13], 193 nM (active). The Potency entry in test [2], in test [3], in test [4], in test [6], in test [7] and in test [8] was “inactive” each time. In addition, the Potency result in test [10] and in test [11] was “inactive” in each case. Moreover, the outcome in test [5] and in test [9] was inactive.

`CC(=O)O[C@H]1CC[C@@]2(C)C(=CC[C@@H]3[C@@H]2CC[C@]2(C)C(=O)CC[C@@H]32)C1`: the Potency entry in test [1], in test [14], in test [15], in [7], in [8] and in test [12] was “inactive” in each case. For the same molecule, the Potency result in test [13] was “inactive”. Moreover, the results for the Potency in test [2], in test [4] and in test [16] were 48.6 µM (active), 8.63 µM (active) and 68.6 µM (active), respectively. Besides, the molecule was classed as inactive in [9].

As for `O=c1oc2ccccc2c(O)c1Cc1c(O)c2ccccc2oc1=O`, the Potency result in test [1], in test [14], in test [15], in test [17], in test [7] and in test [8] was “inactive” in each case. The Potency result in [13] was “inactive”. In addition, the Potency in test [2] is 5.31 µM (active). Further, in [9], the result was inactive.

With `O=[N+]([O-])c1ccc(Oc2ccc(C(F)(F)F)cc2[N+](=O)[O-])cc1`, the Potency entry in [1], in test [2], in test [3], in test [4], in test [6] and in [15] was “inactive” each time. Further, the Potency entry in [17], in [7], in test [8], in test [10], in test [11] and in test [12] was “inactive” throughout. Moreover, the Potency entry in test [13] was “inactive”. The call in test [5] and in test [9] was inactive. Moreover, the Potency in test [18] is 7.7 µM (active).

With `CC(=O)Nc1ccc2c(c1)Cc1ccccc1-2`, the Potency result in test [1], in test [2], in test [3], in test [6], in test [15] and in test [17] was “inactive” each time. In addition, the Potency result in test [16], in test [7], in test [8], in test [10], in test [11] and in test [12] was “inactive” each time. Also, the Potency entry in test [13] was “inactive”. In test [4], the Potency is 8.77 µM (active). For the same molecule, the call in test [5] and in test [9] was inactive.

With `CCC(C)c1cc([N+](=O)[O-])cc([N+](=O)[O-])c1OC(=O)C=C(C)C` (stereo not given), the Potency in [1] was 54.5 µM (active); in test [15], 54.5 µM (active); in [18] it was 12.2 µM (active); in [12], 27.3 µM (active). For the same molecule, the Potency entry in [2], in [14], in test [6], in [17], in [7] and in test [8] was “inactive” each time. Besides, the Potency result in test [10], in [11] and in test [13] was “inactive” in each case. In addition, the result in test [5] was inactive.

For the molecule `CC(=O)c1cc(C(C)(C)C)cc2c1CCC2(C)C`, the Potency result in [1], in [2], in [3], in test [4], in [15] and in test [17] was “inactive” throughout. In addition, the Potency entry in test [18], in [16], in [19], in [7], in [8] and in test [10] was “inactive” each time. In addition, the Potency result in test [11], in test [12] and in test [13] was “inactive” throughout. Besides, the call in test [9] was inactive.
